From PubChem
TDP1 cell CPT = growth inhibition of DT40 Tdp1-/-;hTDP1 cells with camptothecin (screen for TDP1 inhibitors); chicken DT40 Tdp1-/-;hTDP1 cells + 20 nM CPT, ATP luminescence, 48 h; Potency, µM (doses to about 46.2 µM), for the others: at the highest dose activity change, negative = growth inhibition, usual class: inhibitors; AID 686979; 420,000 compounds, 12% hits; note: % is set by controls: 0 for no effect and ±100 for the full control effect; nearly all actives have a fitted effect of over 55% in size
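Chicken DT40 Tdp1-/- cells stably complemented with human TDP1 were seeded at 400 cells/well in medium containing 20 nM camptothecin, exposed to pin-transferred compounds, and grown at 37 °C for at least 48 hr. Viability was read as ATP luminescence.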
DT40 TDP1 no CPT = qHTS for Inhibitors of human tyrosyl-DNA phosphodiesterase 1 (TDP1): qHTS in cells in absence of CPT | 420,000 compounds, 15% hits | Potency, µM (titrated, usually from 46.2 µM), inactives show at the top dose activity change, negative = growth inhibition, hits mostly inhibitors | DT40 Tdp1-/- hTDP1 cells, no CPT, ATP luminescence, 48 h; note: % is set by controls: 0 for no effect and ±100 for the full control effect; nearly all actives have a fitted effect of over 55% in size
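DT40 Tdp1-/-;hTDP1 cells, no CPT (DMSO vehicle only), 400 cells/well; compounds pin-transferred; ≥48 hr, 37 °C; CellTiter-Glo 30 min RT dark, luminescence read.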
HT1080-NT tox = kills 2HG-producing HT-1080-NT fibrosarcoma cells; Potency, µM (series often up to 46.1 µM), for inactives: at the highest dose activity, negative = less viability, most hits filed as cytotoxic; AID 686970; HT-1080-NT fibrosarcoma viability, CellTiter-Glo ATP luminescence, 48 h; 360,000 compounds, 1.6% hits;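 note: NT is the 2HG producing partner of a matched IDH1 knockdown line; 0% = DMSO-treated cells and -100% = media-only wells without cells; nearly all actives have a fitted effect of over 55% in size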
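Fibrosarcoma NT cells, 750 per well in 5% FBS RPMI, were exposed to compound for 48 hours. Viability: CellTiter-Glo luminescence.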
TGFb SMAD3 inh = blocks TGF-b signaling. HepG2 CAGA-GFP TGF-b/SMAD3 reporter, GFP fluorescence, 18 h; TGF-beta stimulated, 500 pg/mL final. Potency, µM (top dose mostly 46.1 µM), for the others: top-dose activity, negative = inhibition, usual class: inhibitors. 410,000 compounds, 1.2% hits. AID 588855; note: % is set by controls: 0 for no effect and ±100 for the full control effect; nearly all actives have a fitted effect of over 65% in size
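GFP signal (ex488/em500-530) from TGF-beta-stimulated HEPG2 CAGA-GFP cells, 500 pg/mL final, 18 h at 37 degrees C in DMEM plus 1% FBS, normalized to unstimulated and DMSO-stimulated controls.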
HT1080 IDH1KD tx = toxicity to HT-1080 IDH1 knockdown cells (counter line); HT-1080 IDH1 knockdown viability, ATP luminescence, 48 h; Potency, µM (top dose mostly 46.1 µM), for the others: at the top dose activity, negative = toxicity, usual class: cytotoxic; 360,000 compounds, 2% hits;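 note: 0% = DMSO wells and -100% = cell-free medium wells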
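After a 2 h attachment period, IDH1KD HT-1080 cells took pin-transferred compound for 48 h at 37 °C; ATP-based luminescence after 10 min room-temperature reagent incubation reported viability.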
HepG2 tox = counter-screen for TGF-b inhibitors: cytotoxicity in HepG2 cells; Potency, µM (titrated, usually from 46.1 µM), without a hit: at the top dose activity change, negative = cytotoxicity, actives largely listed as cytotoxic; HepG2 CAGA-GFP viability, ATP luminescence, 18 h; AID 588856; 410,000 compounds, 0.76% hits
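HepG2 CAGA-GFP cells (1000/well, DMEM with 1% FBS) received compound, then TGF-beta at 500 pg/mL final, and were incubated 18 hours at 37 degrees C. Viability was read by CellTiter-Glo luminescence. Media-only wells were set as complete cell-killing and DMSO as no toxicity.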
* = called active by the depositor; ? = inconclusive; / = not tested or not shown; [ ] = another dose, or the depositor's remark. Most compounds without a hit are left out; they make up all but 17% or so of the library. Calls come from the whole dose curve; as a rule, active = well fitted curve in the direction sought with a large enough effect; inconclusive = small, poorly fitted or top-dose-only effect, or another doubt; inactive = no such curve, though single readings can be large; an effect the other way counts as inactive or inconclusive. Potency is the fitted concentration of half-maximal effect.

SMILES	TDP1 cell CPT	DT40 TDP1 no CPT	HT1080-NT tox	TGFb SMAD3 inh	HT1080 IDH1KD tx	HepG2 tox
Cc1ccc(S(=O)(=O)c2nnn3c2nc(NC2CCN(Cc4ccccc4)CC2)c2ccccc23)cc1C	11.6µM*	5.8µM*	-3.5%	?	-16.0%	-78.2%
O=CN/N=C/c1c(O)ccc2ccccc12	7.31µM*	6.51µM*	-23.9%	2.2%	?	-5.0%
CCCc1cc(=O)oc2c(C)c3c(cc12)CN(CCc1ccc(Cl)cc1)CO3	6.51µM*	14.6µM*	/	0.2%	/	-17.2%
Cc1ccc(C)c(N2CCN(c3ncnc4c3nc3n4CCCCC3)CC2)c1	?	?	/	0.0%	/	-29.8%
COc1ccc(/C=C2\SC(=S)N(CCC(=O)N3CCCCC3CCO)C2=O)cc1 (centres undefined)	?	?	0.5%	-7.1%	-2.1%	-47.9%
CC1(C(=O)Nc2ccc(Cl)c(C(F)(F)F)c2)Cc2c(-c3ccc4c(c3)OCO4)ccnc2O1 (centres undefined)	?	?	?	?	?	-14.1%
CC(C)(CO)NCc1cccc(OCc2ccc(Cl)cc2)c1	?	?	?	-0.8%	-27.2%	-9.1%
Cc1cccc(Cn2c(=O)n(CCc3ccccc3)c(=O)c3c(C)c(C)sc32)c1	20.6µM*	?	/	22.3%	/	-0.1%
O=C(Nc1cccc(-c2ccc(F)cc2)c1)C1CCCN(C(=O)c2cscn2)C1 (centres undefined)	13µM*	?	-4.3%	-27.0%	3.5%	-25.2%
CN(C)c1ccc(C(=O)N2CCNC(=O)C2CC(=O)Nc2ccc(F)cc2)cc1 (centres undefined)	?	6.2%	0.4%	-7.0%	-6.2%	20.5%
CCC(C)OC(=O)c1[nH]c2c(c1C)C(=O)CC(c1ccc(N(C)C)cc1)C2 (centres undefined)	23.1µM*	14.6µM*	?	-24.9%	23.1µM*	-15.5%
N=C(N)SCc1nc2ccccc2c(=O)n1-c1ccccc1Cl	25.9µM*	20.6µM*	19.4%	-1.9%	11.5%	-2.1%
O=C(N/N=C/c1ccc(Br)s1)c1cccc([N+](=O)[O-])c1	?	?	-3.9%	-0.2%	?	-56.3%
COc1ccc(NC(=O)/C(C#N)=C/c2ccc(-c3ccccc3C(=O)O)o2)cc1	6.5%	-1.9%	1.4%	15.8%	5.1%	-1.0%
Cc1nc(SC2CC(=O)N(c3cc(Cl)cc(Cl)c3)C2=O)nc2c1CCCC2 (centres undefined)	20.6µM*	?	-18.8%	?	-22.9%	-7.1%
c1ccc(-c2cc3c(N4CCCCC4)ncnc3s2)cc1	-39.0%	?	1.4%	4.1%	5.2%	-9.4%
CC1=C(C(=O)Nc2ccccc2C)C(c2ccc(C)o2)C2=C(CCCC2=O)N1 (centres undefined)	-20.7%	-7.6%	?	-2.5%	-12.7%	-1.0%
CN1CCN(C(=O)/C=C/c2ccc([N+](=O)[O-])o2)CC1	9.2µM*	14.6µM*	?	11.2µM*	20.6µM*	-118.7%
COC(=O)c1cc(S(=O)(=O)NCc2ccccc2OC)cn1C	?	8.2µM*	-7.8%	-5.2%	-6.4%	-2.2%
c1ccc2sc(Sc3ncnc4sccc34)nc2c1	5.8µM*	2.91µM*	-24.5%	?	?	-54.9%
COCC(=O)N1C[C@H](C)[C@H](OC)CN(C)C(=O)c2cc(NC(=O)Nc3cccc(F)c3)ccc2OC[C@@H]1C	11.6µM*	10.3µM*	-0.4%	/	-7.0%	/
